Values joined by “and” are separate entries in the source; they are usually repeats but may differ in a detail not shown here. Equal values may be shown once. A structure can be active in one record and inactive in another. Active and inactive are the calls of the source. How the source made its calls: active means hit-call score of the fitted dose curve at least 0.9, where 1 is the maximum; inactive means score below 0.9.

What all share (settings): mRNA level, 48 h; actives raise or lower the signal
Read-out in experiment [1]: Early growth response protein 1 (EGR1) transcription factor, EGR1 (gene 1958)
Briefly: LTEA_HepaRG_EGR1: Life Technologies and Expression Analysis (LTEA) Assay for Early growth response protein 1 (EGR1) transcription factor using HepaRG (AID 2283490). The gist of the method:
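HepaRG, 48 h exposure, 8-pt half-log series from 100 uM, 0.5% DMSO vehicle; EGR1 transcript by TaqMan qRT-PCR (Fluidigm array), housekeeping-normalized; bidirectional fit relative to DMSO baseline.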

Read-out in experiment [2]: Ezrin (EZR), EZR (gene 7430)
Nature of the experiment: LTEA_HepaRG_EZR: Life Technologies and Expression Analysis (LTEA) Assay for Ezrin (EZR) using HepaRG (AID 2283491). The gist of the method:
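EZR transcript levels came from Fluidigm qRT-PCR and were normalized to three housekeeping genes after 48 h chemical exposure of HepaRG cells. Dosing used an 8-point half-log series with a 100 uM top concentration in 0.5% DMSO, tested in duplicate; both directions were fitted versus vehicle.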

Read-out in experiment [3]: Cytochrome P450 3A7 (Homo sapiens) (UniProt P24462)
Briefly: LTEA_HepaRG_CYP3A7: Life Technologies and Expression Analysis (LTEA) Assay for CYP3A7 using HepaRG (AID 2283492). The gist of the method: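 Human HepaRG liver cells, 48 h post-plating, switched to serum-free induction medium and exposed in duplicate for 48 h. Dosing: 100 uM top, half-log dilutions, 8 points, 0.5% DMSO vehicle. Read-out: CYP3A7 mRNA, gain or loss fitted against DMSO baseline.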

Read-out in another experiment: CYP3A5 (gene 1577)
Briefly: LTEA_HepaRG_CYP3A5: Life Technologies and Expression Analysis (LTEA) Assay for CYP3A5 using HepaRG (AID 2283493). Put shortly:
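Readout was CYP3A5 mRNA by qRT-PCR. HepaRG cultures were exposed for 48 h in serum-free induction medium to chemicals at up to 100 uM, and responses were fitted in both directions relative to DMSO vehicle.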

Read-out in experiment [4]: Fatty Acid-Binding Protein 1 (FABP1), FABP1 (gene 2168)
Briefly: LTEA_HepaRG_FABP1: Life Technologies and Expression Analysis (LTEA) Assay for Fatty Acid-Binding Protein 1 (FABP1) using HepaRG (AID 2283494). The gist of the method:
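qRT-PCR readout of FABP1 transcript (normalized to three housekeeping genes) after 48 h chemical exposure of HepaRG cells; eight concentrations, half-log steps, max 100 uM, 0.5% DMSO vehicle; gain or loss fitted relative to DMSO baseline.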

Read-out in experiment [5]: Cytochrome P450 4A22 (Homo sapiens) (UniProt Q5TCH4)
Nature of the experiment: LTEA_HepaRG_CYP4A22: Life Technologies and Expression Analysis (LTEA) Assay for Cytochrome P450 4A22 (CYP4A22) using HepaRG (AID 2283495). Put shortly: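 Readout is CYP4A22 transcript induction or loss, quantified by qRT-PCR and normalized to ACTB, GAPDH and POLR2A. Human HepaRG cells receive test chemicals for 48 h at eight half-log concentrations from 100 uM in 0.5% DMSO.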

Read-out in experiment [6]: Cytochrome P450 7A1 (Homo sapiens) (UniProt P22680)
Briefly: LTEA_HepaRG_CYP7A1: Life Technologies and Expression Analysis (LTEA) Assay for Cytochrome P450 7A1 (CYP7A1) using HepaRG (AID 2283496). The gist of the method:
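Using 0.5% DMSO as vehicle and baseline, chemicals were tested in duplicate over an 8-point range from 100 uM on HepaRG cells for 48 h; qRT-PCR signals were normalised to ACTB, GAPDH and POLR2A.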

Read-out in experiment [7]: Glutathione S-Transferase (GSTA2), GSTA2 (gene 2939)
Briefly: LTEA_HepaRG_GSTA2: Life Technologies and Expression Analysis (LTEA) Assay for Glutathione S-Transferase (GSTA2) using HepaRG (AID 2283497). The gist of the method: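 qRT-PCR readout of GSTA2 transcript, normalized to three housekeeping genes, fitted bidirectionally against 0.5% DMSO baseline. Differentiated HepaRG cells received compound for 48 h at 8 concentrations (top 100 uM, half-log steps).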

Read-out in experiment [8]: Glutamate-cysteine ligase catalytic (GCLC), GCLC (gene 2729)
Nature of the experiment: LTEA_HepaRG_GCLC: Life Technologies and Expression Analysis (LTEA) Assay for Glutamate-cysteine ligase catalytic (GCLC) using HepaRG (AID 2283498). The gist of the method:
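HepaRG, 48 h exposure, 8-pt half-log series from 100 uM, 0.5% DMSO vehicle; TaqMan qRT-PCR for GCLC mRNA, housekeeping-normalized; bidirectional curve fit vs DMSO baseline.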

Read-out in experiment [9]: growth arrest and DNA damage 45 (GADD45G), GADD45G (gene 10912)
Briefly: LTEA_HepaRG_GADD45G: Life Technologies and Expression Analysis (LTEA) Assay for growth arrest and DNA damage 45 (GADD45G) using HepaRG (AID 2283499). Put shortly: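 Gain or loss of GADD45G mRNA, quantified by TaqMan qRT-PCR against three housekeeping genes, is fitted in both directions relative to 0.5% DMSO. Human HepaRG cultures receive test chemical for 48 h at up to 100 uM.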

Read-out in experiment [10]: Glutamate-cysteine ligase regulatory (GCLM), GCLM (gene 2730)
Briefly: LTEA_HepaRG_GCLM: Life Technologies and Expression Analysis (LTEA) Assay for Glutamate-cysteine ligase regulatory (GCLM) using HepaRG (AID 2283500). The gist of the method: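 In this multiplexed HepaRG gene-expression assay, GCLM mRNA change after 48 h treatment (8 concentrations, max 100 uM) was scored against DMSO by bidirectional curve fitting.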

Read-out in experiment [11]: Glutathione S-transferase M3 (GSTM3), GSTM3 (gene 2947)
Briefly: LTEA_HepaRG_GSTM3: Life Technologies and Expression Analysis (LTEA) Assay for Glutathione S-transferase M3 (GSTM3) using HepaRG (AID 2283501). The gist of the method:
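HepaRG, plated 48 h, then serum-free induction medium; test chemical 48 h, duplicate; 100 uM top, half-log x8, 0.5% DMSO. Read-out: GSTM3 mRNA (TaqMan qRT-PCR, Fluidigm array). Bidirectional fit vs DMSO.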

Read-out in experiment [12]: Heat shock 70 kDa protein 1 (HSPA1A), gene 3303
Briefly: LTEA_HepaRG_HSPA1A: Life Technologies and Expression Analysis (LTEA) Assay for Heat shock 70 kDa protein 1 (HSPA1A) using HepaRG (AID 2283502). The gist of the method: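 An oxidative-stress marker readout: HepaRG cells treated 48 h in duplicate with an eight-point series (highest 100 uM) had HSPA1A mRNA quantified by TaqMan qRT-PCR. Activity was fitted in both directions using 0.5% DMSO as baseline.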

Read-out in experiment [13]: Hypoxia-inducible factor 1-alpha (Homo sapiens) (UniProt Q16665)
Briefly: LTEA_HepaRG_HIF1A: Life Technologies and Expression Analysis (LTEA) Assay for Hypoxia-inducible factor 1 (HIF1A) Trancription factor using HepaRG (AID 2283503).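 Further: HIF1A transcript by TaqMan qRT-PCR normalized to ACTB GAPDH and POLR2A.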 Put shortly:
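Gain- or loss-of-signal HIF1A mRNA changes are fitted against a DMSO baseline. HepaRG cultures receive eight concentrations, highest 100 uM, for 48 h in serum-free induction medium with 0.5% DMSO.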

Read-out in experiment [14]: 3-Hydroxy-3-Methylglutaryl-CoA Synthase 2 (HMGCS2), HMGCS2 (gene 3158)
Nature of the experiment: LTEA_HepaRG_HMGCS2: Life Technologies and Expression Analysis (LTEA) Assay for 3-Hydroxy-3-Methylglutaryl-CoA Synthase 2 (HMGCS2) using HepaRG (AID 2283504). Put shortly:
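HepaRG, plated 48 h then switched to serum-free induction media; cmpd 8-pt, max 100 uM, 1/2-log, 0.5% DMSO, n=2, 48 h. HMGCS2 mRNA by Fluidigm TaqMan qRT-PCR, ACTB/GAPDH/POLR2A norm; bidirectional fit vs DMSO.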

Read-out in a further experiment: HGF (gene 3082)
Briefly: LTEA_HepaRG_HGF: Life Technologies and Expression Analysis (LTEA) Assay for Hepatocyte Growth Facto (HGF) using HepaRG (AID 2283505). The gist of the method: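 Read-out is HGF transcript level by qRT-PCR, normalized to three housekeeping genes, fitted bidirectionally against 0.5% DMSO vehicle. Human HepaRG cells received test chemicals for 48 h at up to 100 uM.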

Read-out in experiment [15]: Insulin Like Growth Factor 1 (IGF1), IGF1 (gene 3479)
Briefly: LTEA_HepaRG_IGF1: Life Technologies and Expression Analysis (LTEA) Assay for Insulin Like Growth Factor 1 (IGF1) using HepaRG (AID 2283506). Put shortly: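 Endpoint: IGF1 mRNA change by qRT-PCR, housekeeping-normalized, fitted bidirectionally relative to 0.5% DMSO vehicle. Human HepaRG cells were treated 48 h in serum-free induction medium, eight half-log concentrations topping at 100 uM.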

Read-out in experiment [16]: Intercellular Adhesion Molecule 1 (ICAM1), ICAM1 (gene 3383)
Nature of the experiment: LTEA_HepaRG_ICAM1: Life Technologies and Expression Analysis (LTEA) Assay for Intercellular Adhesion Molecule 1 (ICAM1) using HepaRG (AID 2283507). The gist of the method: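 Readout is qRT-PCR mRNA level, normalized to three housekeeping genes and fitted bidirectionally against 0.5% DMSO vehicle. Human HepaRG cultures received compound for 48 h, top concentration 100 uM with half-log dilutions.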

Read-out in experiment [17]: Insulin-like growth factor-binding protein 1 (IGFBP1), IGFBP1 (gene 3484)
Nature of the experiment: LTEA_HepaRG_IGFBP1: Life Technologies and Expression Analysis (LTEA) Assay for Insulin-like growth factor-binding protein 1 (IGFBP1) using HepaRG (AID 2283508). The gist of the method: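 Thawed HepaRG cells are plated for 48 h, switched to serum-free induction medium, then dosed in duplicate for another 48 h (100 uM top, half-log steps). Lysates in RLT go to qRT-PCR, and gain or loss of signal is fitted relative to vehicle.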

Read-out in experiment [18]: Interleukin 6 (IL6), IL6 (gene 3569)
Briefly: LTEA_HepaRG_IL6: Life Technologies and Expression Analysis (LTEA) Assay for Interleukin 6 (IL6) using HepaRG (AID 2283509). Put shortly:
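qRT-PCR read-out of IL6 transcript, normalized to three housekeeping genes, after 48 h chemical exposure of HepaRG cells; 8-point half-log series, top 100 uM, 0.5% DMSO vehicle. Bidirectional curve fitting against DMSO baseline.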

Hypoxia-inducible factor 1-alpha (Homo sapiens), sequence (Q16665 whole entry, looked up): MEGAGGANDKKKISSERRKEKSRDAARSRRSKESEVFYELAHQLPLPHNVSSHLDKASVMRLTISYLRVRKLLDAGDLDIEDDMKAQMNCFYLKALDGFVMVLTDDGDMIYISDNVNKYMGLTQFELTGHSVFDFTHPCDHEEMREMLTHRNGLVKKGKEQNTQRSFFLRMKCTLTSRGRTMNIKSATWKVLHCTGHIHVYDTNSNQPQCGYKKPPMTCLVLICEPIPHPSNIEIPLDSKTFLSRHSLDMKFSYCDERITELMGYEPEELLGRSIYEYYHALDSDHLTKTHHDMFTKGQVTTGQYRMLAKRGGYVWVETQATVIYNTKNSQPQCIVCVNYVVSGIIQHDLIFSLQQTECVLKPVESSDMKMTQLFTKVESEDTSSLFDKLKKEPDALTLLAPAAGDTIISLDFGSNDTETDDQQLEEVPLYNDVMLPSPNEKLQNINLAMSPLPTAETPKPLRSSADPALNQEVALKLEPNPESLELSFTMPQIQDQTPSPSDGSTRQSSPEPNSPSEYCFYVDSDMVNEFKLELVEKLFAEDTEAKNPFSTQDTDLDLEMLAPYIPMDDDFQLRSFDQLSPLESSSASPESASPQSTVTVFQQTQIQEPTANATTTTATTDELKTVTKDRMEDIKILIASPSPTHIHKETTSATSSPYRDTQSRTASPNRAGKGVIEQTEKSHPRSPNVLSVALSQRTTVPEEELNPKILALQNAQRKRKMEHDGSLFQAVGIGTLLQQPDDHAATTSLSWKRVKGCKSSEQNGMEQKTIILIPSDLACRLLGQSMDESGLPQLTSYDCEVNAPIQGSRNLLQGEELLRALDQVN
Cytochrome P450 3A7 (Homo sapiens), sequence (P24462 whole entry, looked up): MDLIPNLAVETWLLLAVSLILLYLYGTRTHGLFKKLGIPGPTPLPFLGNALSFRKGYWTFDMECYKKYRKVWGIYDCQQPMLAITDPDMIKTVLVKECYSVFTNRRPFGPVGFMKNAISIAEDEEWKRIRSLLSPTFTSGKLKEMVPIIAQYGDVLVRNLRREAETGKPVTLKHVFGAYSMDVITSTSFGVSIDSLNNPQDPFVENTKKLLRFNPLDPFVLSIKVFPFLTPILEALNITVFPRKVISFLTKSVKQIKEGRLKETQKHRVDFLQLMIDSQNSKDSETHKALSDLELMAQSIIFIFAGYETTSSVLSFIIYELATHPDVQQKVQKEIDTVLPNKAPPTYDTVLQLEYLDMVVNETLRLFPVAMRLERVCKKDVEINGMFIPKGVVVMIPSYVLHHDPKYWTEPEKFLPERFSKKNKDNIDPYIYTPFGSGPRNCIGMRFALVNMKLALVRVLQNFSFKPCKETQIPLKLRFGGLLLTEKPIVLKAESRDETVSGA

Regarding `OCCOc1ccccc1`, the call (in experiment [1]; in [2]; in experiment [3]; with CYP3A5 (gene 1577); in [4]; in [5]) was inactive. Besides, the call in experiment [6], in [7], in experiment [8], in experiment [9], in experiment [10] and in [11] was inactive. For the same molecule, the outcome (in experiment [12]; in experiment [13]; in [14]; with HGF (gene 3082); in experiment [15]; in experiment [16]) was inactive. Besides, the molecule was called inactive in [17] and in experiment [18].
On to `Oc1ccc(Cl)cc1Cc1ccccc1`, for which the AC50 (commonly the midpoint of the concentration-response curve, whichever way the signal moves) is 50.5 µM (active) in experiment [1]; 50.5 µM (active) in the experiment with CYP3A5 (gene 1577); 50.5 µM (active) in experiment [4]; 91.8 µM (active) in [5]; 76.1 µM (active) in experiment [6]; 80.5 µM (active) and 92.2 µM (active) in [7]. Further, the concentration at half-maximal activity (AC50) was 91.9 µM (active) in experiment [11], 76.8 µM (active) in [14] and 83.5 µM (active) with HGF (gene 3082). The call (in experiment [1]; in experiment [2]; in [3]; in the experiment with CYP3A5 (gene 1577); in experiment [4]; in [5]) was inactive. Also, the outcome in experiment [6], in experiment [7], in [8], in [9], in experiment [10] and in experiment [11] was inactive. Further, the outcome (in experiment [12]; in experiment [13]; in experiment [14]; with HGF (gene 3082); in [15]; in experiment [16]) was inactive. The molecule was called inactive in experiment [18].

The record behind these values is PubChem BioAssay (EPA / NIEHS).
